In the library only some 1.4% were active in any assay of this set; here they are far more common.
MenB inh: M. tuberculosis MenB inhibitors, primary screen, biochemical, absorbance; 100,000 compounds, 0.43% hits; AID 540299, 2011; inhibition, % (test concentration not listed); MenB enzyme assay, absorbance read-out; 1,4-dihydroxy-2-naphthoyl-CoA synthase (Mycobacterium tuberculosis (strain ATCC 25618 / …; in the data active = inhibition above about 21%, passing the limit was not always enough
Polio RdRp inh: poliovirus RdRp elongation inhibitors, primary screen, biochemical, fluorescence polarization, total intensity; Genome polyprotein (Poliovirus type 1 (strain Mahoney)), P03300; poliovirus polymerase elongation; stronger effect = lower value; % elongation, % (compound at 16.7 µg/mL); 150,000 compounds, 0.66% hits; AID 588519, 2011; in the data active = % elongation below about 90%
Mtb MbtI inh: MbtI salicylate synthase inhibitors, primary screen, biochemical, fluorescence intensity. AID 493033, 2011. 100,000 compounds, 0.89% hits. purified MbtI enzyme, fluorescence intensity read-out. inhibition, % (concentration not given with the values); in the data active = inhibition mostly above about 56%, no sharp cut-off; inactive = mostly below about 77%
Target sequence (P9WFX0 whole entry, looked up): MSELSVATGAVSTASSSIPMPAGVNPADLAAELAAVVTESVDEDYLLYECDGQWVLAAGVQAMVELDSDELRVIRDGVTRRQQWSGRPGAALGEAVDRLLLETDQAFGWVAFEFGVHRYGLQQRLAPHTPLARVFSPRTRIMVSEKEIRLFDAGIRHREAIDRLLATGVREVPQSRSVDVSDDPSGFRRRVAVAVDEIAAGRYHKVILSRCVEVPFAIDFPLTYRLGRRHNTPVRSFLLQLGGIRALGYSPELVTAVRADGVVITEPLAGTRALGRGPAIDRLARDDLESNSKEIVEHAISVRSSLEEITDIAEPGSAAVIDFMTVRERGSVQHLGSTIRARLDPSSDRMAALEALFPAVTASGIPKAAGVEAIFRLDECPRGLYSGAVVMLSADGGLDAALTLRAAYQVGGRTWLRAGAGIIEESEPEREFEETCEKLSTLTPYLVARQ
AID504770: growth inhibition of E. coli YBA685, primary screen, V. cholerae RctB inhibitors. z-score (no concentration beside the values). E. coli YBA685 rctB-dependent plasmid, OD600 growth, 3 h; stronger effect = lower value. 130,000 compounds, 0.27% hits; in the data active = z-score below about -2, passing the limit was not always enough
Numbers without * were called inactive; nt = not tested or not shown.

SMILES	MenB inh	Polio RdRp inh	Mtb MbtI inh	AID504770
O=C1NC(=O)N(c2ccccc2)C(=O)/C1=C/C=C/c1ccco1	-180	101	88*	-0.3
O=C(c1ccccc1)N1CCn2c1nc1ccccc12	-10	110	nt	-0.85
CNc1ccc(O)cc1	nt	59*	101*	1.1
CCNc1nc(C)nc2sc(CC)cc12	32*	103	nt	-0.15
Cc1cc(C)n2nc(C(=O)N(C)CC(=O)Nc3ccc(Cl)c(C(F)(F)F)c3)nc2n1	-6	101	-6	-0.1
COc1ccc(C2CC(=O)NC2=O)cc1Br (stereo not drawn)	nt	nt	-7	-0.3
CCc1ccc(C2CC(c3ccccc3)=NN2C(=O)CCCC(=O)O)cc1 (stereo not drawn)	-31	98	-6	0
CC(C)c1cc(N)on1	-12	99	-16	-2.2*
CCSc1nc2ccccc2[nH]1	nt	nt	nt	0.25
O=C(COc1ccc(Cl)cc1Cl)NO	nt	nt	nt	-5.4*
O=C(/C=c1\[nH]c(=O)/c(=C\c2ccsc2)s1)c1ccco1	-195	143	98*	-0.15
O=C(O)c1cccc(NC(=S)NC(=O)c2cccnc2)c1	-12	99	-12	-1.1
CC(C)c1nnc(NC(=O)C2CCN(C(=O)c3ccco3)CC2)s1	-58	105	64	2.3
Cn1cnc2c1c(=S)[nH]c(=O)n2Cc1ccccc1	-27	82*	nt	-0.9
O=S(=O)(c1ccccc1C(F)(F)F)N1CCNCC1	-18	100	-9	1.2
CSc1cccc(N2C(=O)C=CC2=O)c1	nt	nt	nt	-2.2*
O=C(c1ccco1)N1CCN(C(=O)c2ccco2)CC1	-36	104	-6	2.2
C=CCNC(=O)CCn1c(=O)sc2ccccc21	-16	102	-11	-0.25
CCN(C(=O)Cn1ncc(Cl)c(Cl)c1=O)c1ccccc1	-38	93	19	0
CC1CCCCN1C(=O)CCc1nc2ccccc2n1-c1ccccc1 (stereo not drawn)	-5	101	20	1.4
N#C/C(=C\c1ccc(O)c(O)c1)C(N)=S	-6	104	71*	nt
Cc1ccc(NC(=O)Sc2ccc(Cl)cc2)cc1	-13	96	57*	0.45
O=C1CSCC(=O)N1c1cccnc1	3	84*	-12	-1
Cc1nn(-c2ccccc2)c2c1C(c1ccccc1)C(NC(=O)c1ccccc1)C(=O)N2 (stereo not drawn)	-8	101	7	0.45
CC(C)(C)c1cc(C(F)(F)F)nc(SCCNC(=O)c2cnn3cccnc23)n1	34*	101	-15	-0.05
SMILES	MenB inh	Polio RdRp inh	Mtb MbtI inh	AID504770
Cc1[nH]n(-c2nc3ccccc3[nH]2)c(=O)c1C1OC(=O)c2ccccc21 (stereo not drawn)	-21	62*	100*	-0.65
COc1cccc(OC(=O)CSc2nnc(-c3cccs3)o2)c1	nt	90*	nt	nt
O=c1[nH]cnc2sc3c(c12)CCCC3	34*	101	29	1.2
CC(C)(C)C(=O)Nc1ccc2c(c1)OCO2	nt	102	-4	2.3
CCN(CC)S(=O)(=O)c1cccc(-n2sc3ccccc3c2=O)c1	-19	108	100*	0.4
O=C(CSc1n[nH]c(-c2ccncc2)n1)N(c1ccccc1)C1CCCCC1	-5	101	-7	-0.5
Cc1ccc(S(=O)(=O)N[C@@H](Cc2ccccc2)C(=O)CCl)cc1	-14	102	64*	nt
COc1ccc(-c2ccc(CCC(=O)O)[nH]2)cc1	5	100	89	-0.25
COc1ccc(CC(=O)Nc2ccc(-c3nnc4n3CCCCC4)cc2)cc1	-11	106	-11	-0.7
COc1ccc(C(=S)N2CCCCC2)cc1OC	-37	98	82*	0.05
Cc1ccc(O)c(C(=O)c2cnn3c(=S)[nH]nc3c2)c1	-18	71*	43	-0.15
NS(=O)(=O)c1ccc(CCn2c(=S)[nH]c3ccccc3c2=O)cc1	3	100	7	-0.35
COc1ccc(CN2COc3ccc4c(oc(=O)c5ccccc54)c3C2)cc1OC	nt	100	nt	nt
N/C(=N\O)c1ccccn1	3	104	-4	-0.1
Cc1ccc2[nH]cc(CCNS(C)(=O)=O)c2c1	26*	102	14	0.8
Oc1ccc(-c2nc3ccccc3s2)cc1	4	nt	103	-2.3*
CN(c1ccc(-c2csc(-c3cccs3)n2)cc1)S(C)(=O)=O	-18	88*	39	-0.25
CN(C)C(=O)CSc1nc2cc(S(=O)(=O)N3CCOCC3)ccc2o1	-11	81*	87*	-1
